About 83,000 compounds went through this panel and 20% of them were active in at least one assay; those are over-represented in the sample as a whole.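 Compound tested at a single concentration for 48 hours in 96-well plates; a percent growth value below 10 was scored as active.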 Unmarked numbers belong to inactive results. Calls of active or inactive are those of the source.

Test systems include SR leukemia; RPMI-8226 leukemia; OVCAR-8 ovarian; OVCAR-5 ovarian; OVCAR-4 ovarian; SK-OV-3 ovarian; IGROV1 ovarian; OVCAR-3 ovarian; HS 578T breast; NCI/ADR-RES ovarian; T-47D breast; BT-549 breast; MDA-MB-435 melanoma; SW-620 colon; MCF7 breast; HCT-116 colon; HCC-2998 colon; KM12 colon.
Experiment in all cases: NCI-60 one-dose screen, 48 h (100 = growth as untreated, 0 = no growth, -100 = all killed)
Common to all, as to conditions: 10 µM unless noted

For the molecule `CC1=C(C)C(=O)C(C(C)C2=C(C)C(=O)C(C)=C(C)C2=O)=C(C)C1=O`, the growth is 56% with SR leukemia; 50.5% with RPMI-8226 leukemia; 99.1% in the experiment on OVCAR-8 ovarian; 44% with OVCAR-5 ovarian; 104% in the experiment on OVCAR-4 ovarian; 98.1% in the experiment on SK-OV-3 ovarian. Besides, the growth was 2.57% (active) in the experiment with IGROV1 ovarian; 150% in the experiment with OVCAR-3 ovarian; 77.9% with HS 578T breast; 91.9% in the experiment on NCI/ADR-RES ovarian; 91.6% with T-47D breast; 83.5% in the experiment on BT-549 breast. Moreover, the growth with MDA-MB-435 melanoma was 98.1%; in the experiment with SW-620 colon, 107%; with MCF7 breast, 102%; with HCT-116 colon, 71.2%; in the experiment with HCC-2998 colon, 23.4%; in the experiment with KM12 colon it was 88.8%.

Take `Cc1c(Cc2ccccc2)c(=O)oc2c(C)c(OCC(=O)n3nc(C#N)cc3N)ccc12`: the growth was 90.3% in the experiment on SR leukemia; 100% in the experiment on RPMI-8226 leukemia; 102% with OVCAR-8 ovarian; 104% in the experiment with OVCAR-5 ovarian; 93% in the experiment with OVCAR-4 ovarian; 93.8% in the experiment on SK-OV-3 ovarian. Besides, the growth in the experiment on IGROV1 ovarian is 103%; with OVCAR-3 ovarian, 104%; in the experiment with HS 578T breast, 99.2%; in the experiment with NCI/ADR-RES ovarian it was 102%; in the experiment on T-47D breast, 81.9%; with BT-549 breast, 90.3%. The growth with MDA-MB-435 melanoma is 102%; in the experiment on SW-620 colon, 101%; with HCT-116 colon, 95.3%; in the experiment on HCC-2998 colon, 104%; in the experiment on KM12 colon, 98.7%.

As to `COc1ccc(-c2nc(N)n(C(=S)Nc3ccccc3)n2)cc1`, the growth is 90.8% in the experiment with SR leukemia; 99% in the experiment with RPMI-8226 leukemia; 97.8% in the experiment with OVCAR-8 ovarian; 111% in the experiment with OVCAR-5 ovarian; 109% in the experiment with OVCAR-4 ovarian; 94.7% with SK-OV-3 ovarian. The growth in the experiment with IGROV1 ovarian was 99.4%; in the experiment with OVCAR-3 ovarian, 103%; in the experiment on HS 578T breast, 87.2%; with NCI/ADR-RES ovarian it was 102%; in the experiment with T-47D breast, 84.8%; in the experiment with BT-549 breast, 102%. For the same molecule, the growth in the experiment on MDA-MB-435 melanoma is 107%; in the experiment on SW-620 colon, 99%; in the experiment on MCF7 breast it was 89.1%; with HCT-116 colon, 98.3%; with HCC-2998 colon, 107%; with KM12 colon, 95.5%.

Consider `O=C(NC1CCN(Cc2ccccc2)CC1)c1cc(-c2cccnc2)nc2ccc(Cl)cc12`, for which the growth is 23% with SR leukemia; 47.3% in the experiment on RPMI-8226 leukemia; 77.5% with OVCAR-8 ovarian; 80.5% with OVCAR-5 ovarian; 70.5% in the experiment with OVCAR-4 ovarian; 102% in the experiment on SK-OV-3 ovarian. Besides, the growth was 80.5% in the experiment on IGROV1 ovarian; 94.4% in the experiment with OVCAR-3 ovarian; 83.4% in the experiment with HS 578T breast; 67% in the experiment on NCI/ADR-RES ovarian; 45% with T-47D breast; 75.5% with BT-549 breast. Besides, the growth is 75% in the experiment with MDA-MB-435 melanoma; 27% in the experiment with SW-620 colon; 70.9% in the experiment with MCF7 breast; 57.6% in the experiment on HCT-116 colon; 39.2% in the experiment with KM12 colon.

For the molecule `O=C(O)CC1Cc2ccccc2C1C(=O)O` (centres undefined), the growth in the experiment on SR leukemia was -8.39% (active); in the experiment with RPMI-8226 leukemia, 110%; in the experiment on OVCAR-8 ovarian, 101%; in the experiment with OVCAR-5 ovarian, 108%; with OVCAR-4 ovarian, 113%; with SK-OV-3 ovarian, 102%. For the same molecule, the growth with IGROV1 ovarian is 110%; with OVCAR-3 ovarian it was 102%; in the experiment with HS 578T breast it was 104%; in the experiment on NCI/ADR-RES ovarian, 99.5%; with T-47D breast it was 101%; with BT-549 breast it was 89.7%. In addition, the growth was 108% in the experiment on MDA-MB-435 melanoma; 98.4% in the experiment with SW-620 colon; 105% in the experiment with MCF7 breast; 93.5% in the experiment with HCT-116 colon; 96.7% in the experiment on KM12 colon.

For the molecule `N#CCc1ncc(-c2ccc(C(F)(F)F)cc2)c(NC2CCCCCC2)n1`, the growth was -23.8% [100 µM] (active) in the experiment on SR leukemia; -32% [100 µM] (active) in the experiment on RPMI-8226 leukemia; 26% [100 µM] with OVCAR-8 ovarian; 50.2% [100 µM] with OVCAR-5 ovarian; 42.5% [100 µM] in the experiment on OVCAR-4 ovarian; 74.9% [100 µM] with SK-OV-3 ovarian. In addition, the growth is 44.9% [100 µM] in the experiment with IGROV1 ovarian; -19% [100 µM] (active) in the experiment on OVCAR-3 ovarian; 52.7% [100 µM] in the experiment on HS 578T breast; 28.3% [100 µM] in the experiment on NCI/ADR-RES ovarian; 20.7% [100 µM] in the experiment on T-47D breast; 9.45% [100 µM] (active) in the experiment on BT-549 breast. Moreover, the growth in the experiment with MDA-MB-435 melanoma was 0.369% [100 µM] (active); in the experiment on SW-620 colon, 19% [100 µM]; in the experiment with MCF7 breast it was 18.4% [100 µM]; in the experiment with HCT-116 colon it was 8.09% [100 µM] (active); in the experiment with HCC-2998 colon, 38.1% [100 µM]; in the experiment on KM12 colon it was 8.14% [100 µM] (active).

Regarding `Nc1nc2c(c3cnccc13)C(c1ccc(Cl)c(Cl)c1)Cc1cnccc1-2` (centres undefined), the growth was 5.08% (active) in the experiment with SR leukemia; -5.48% (active) in the experiment on RPMI-8226 leukemia; 9.87% (active) with OVCAR-8 ovarian; -1.65% (active) in the experiment on OVCAR-5 ovarian; 14.7% with OVCAR-4 ovarian; 2.34% (active) in the experiment on SK-OV-3 ovarian. Also, the growth was 7.84% (active) in the experiment with IGROV1 ovarian; -44.8% (active) with OVCAR-3 ovarian; 9.27% (active) in the experiment with HS 578T breast; -13.2% (active) in the experiment on NCI/ADR-RES ovarian; 16.9% with T-47D breast; -39.1% (active) in the experiment with BT-549 breast. For the same molecule, the growth is -53% (active) in the experiment on MDA-MB-435 melanoma; 3.85% (active) with SW-620 colon; 0.513% (active) with MCF7 breast; -37.8% (active) in the experiment with HCT-116 colon; -75.7% (active) with HCC-2998 colon; -34.8% (active) with KM12 colon.

On to `CCCCCCCCCCCCCCCCNC(=S)N/N=C/c1ccc(OC)cc1`, for which the growth in the experiment on SR leukemia was 106%; in the experiment with RPMI-8226 leukemia, 93.2%; with OVCAR-8 ovarian, 92.1%; with OVCAR-5 ovarian, 105%; with OVCAR-4 ovarian, 113%; with SK-OV-3 ovarian, 114%. For the same molecule, the growth with IGROV1 ovarian was 106%; in the experiment with OVCAR-3 ovarian, 110%; in the experiment on HS 578T breast, 107%; in the experiment on NCI/ADR-RES ovarian, 101%; in the experiment with T-47D breast, 103%; with BT-549 breast, 104%. Further, the growth with MDA-MB-435 melanoma is 107%; with SW-620 colon, 107%; in the experiment on MCF7 breast it was 102%; with HCT-116 colon, 89.6%; with HCC-2998 colon, 113%; in the experiment on KM12 colon, 97.9%.

In the case of `COc1ccc2c(c1)/C(=C/c1c(-c3cc(OC)c(OC)c(OC)c3)nc3sccn13)C(=O)N2`, the growth with SR leukemia was -41.1% (active); in the experiment on RPMI-8226 leukemia it was 60.7%; with OVCAR-8 ovarian, 105%; in the experiment with OVCAR-5 ovarian, 85.2%; with OVCAR-4 ovarian, 95.8%; with SK-OV-3 ovarian, 106%. Moreover, the growth is 29.2% in the experiment on IGROV1 ovarian; 99.5% in the experiment on OVCAR-3 ovarian; 85.7% in the experiment on HS 578T breast; 98.9% in the experiment on NCI/ADR-RES ovarian; 86.6% with T-47D breast; 98.9% in the experiment with BT-549 breast. In addition, the growth in the experiment with MDA-MB-435 melanoma is 100%; in the experiment on SW-620 colon it was 99.9%; with MCF7 breast, 92.4%; in the experiment with HCT-116 colon, 88.3%; in the experiment on HCC-2998 colon, 106%; with KM12 colon it was 84%.

These data come from PubChem BioAssay (NCI).
